In the library only some 7.4% were active in any assay of this set; here they are far more common.
NPC1 prom act: activates the NPC1 promoter; Potency, µM (top dose mostly 9.22 µM), inactives show at the top dose activation, usual class: activators; hit rate 2.4% among 320,000; Huh7 NPC1 promoter luciferase reporter, 24 h; note: % of control where 0% means no effect; nearly all actives have a fitted effect of over 60% in size
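Compounds in DMSO were transferred onto Huh7 NPC1-luciferase reporter cells pre-incubated 2 h; after 24 h at 37 °C, Amplite reagent was dispensed and luminescence recorded 10 min later.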
ELG1 genotox: genotoxicity induction in ELG1-luciferase HEK293T cells; HEK293T ELG1-luciferase reporter, luminescence, 16 h; Potency, µM (highest dose often 46 µM), for inactives: at the highest dose activity change, positive = activation, actives largely listed as activators; hit rate 1.3% among 330,000; AID 504466; note: % of control where 0% means no effect; nearly all actives have a fitted effect of over 60% in size
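Genotoxicity was scored as increased ELG1-luciferase reporter signal, measured by ONE-Glo luminescence (30 min, room temperature). Compound or vehicle exposure of the HEK293T reporter cells lasted 16 hr at 37°C.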
FLuc modulator: firefly luciferase modulation, counter-screen for miR-21 project; P08659; Potency, µM (titrated, usually from 57.5 µM), for the others: at the highest dose activity change, negative = inhibition, actives largely listed as inhibitors; hit rate 6.9% among 360,000; AID 588342; purified FLuc, Km substrates, luminescence inhibition;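 note: plate controls were vehicle for no effect and reference inhibitor for full effect; nearly all actives have a fitted effect of over 55% in size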
Target sequence (P08659 whole entry, looked up): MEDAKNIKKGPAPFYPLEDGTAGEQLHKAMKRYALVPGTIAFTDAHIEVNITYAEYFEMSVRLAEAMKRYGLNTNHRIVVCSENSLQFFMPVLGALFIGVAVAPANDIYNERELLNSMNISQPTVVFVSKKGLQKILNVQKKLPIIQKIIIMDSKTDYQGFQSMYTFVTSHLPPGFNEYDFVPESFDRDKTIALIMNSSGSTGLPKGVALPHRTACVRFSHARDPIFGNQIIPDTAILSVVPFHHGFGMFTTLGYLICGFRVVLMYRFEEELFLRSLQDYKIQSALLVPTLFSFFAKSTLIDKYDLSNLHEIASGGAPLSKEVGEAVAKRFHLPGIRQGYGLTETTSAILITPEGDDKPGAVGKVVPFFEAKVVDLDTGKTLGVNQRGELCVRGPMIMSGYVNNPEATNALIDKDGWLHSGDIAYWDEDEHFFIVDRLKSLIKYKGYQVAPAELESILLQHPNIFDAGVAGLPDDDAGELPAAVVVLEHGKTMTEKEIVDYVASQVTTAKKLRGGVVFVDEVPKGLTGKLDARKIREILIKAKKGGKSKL
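Purified P. pyralis luciferase (10nM final) with 10uM D-luciferin and 10uM ATP (Km levels) in 50mM Tris acetate pH 7.5, 10mM Mg acetate, 0.01% Tween-20, 0.05% BSA; qHTS 6-point titration, ~60 µM downward; luminescence read.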
Rab9 prom act: activates the Rab9 promoter; Huh7 Rab9 promoter-luciferase reporter, luminescence, 24 h; Potency, µM (top dose mostly 9.22 µM), for the others: top-dose activation, negative = inhibition, actives largely listed as activators; hit rate 2.8% among 320,000; AID 485297; note: % of control where 0% means no effect; nearly all actives have a fitted effect of over 60% in size
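Steps: seed 1500 Huh7 Rab9-luc cells per well, rest 2 h at 37 °C; add compound in DMSO; incubate 24 h; add luciferase reagent, 10 min ambient; read luminescence.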
SMN2 splice enh: increases expression of the SMN2 splice variant; HEK293 SMN2-luciferase splicing reporter, luminescence, 30-36 h; Potency, µM (highest dose often 46.1 µM), for inactives: at the highest dose activity change, positive = activation, most hits filed as activators; hit rate 2.8% among 210,000; note: % of control where 0% means no effect; nearly all actives have a fitted effect of over 55% in size
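qHTS luciferase splicing reporter: luminescence rises when SMN2 exon 7 is included in transfected HEK293 cells. Compound exposure lasted 30-36 h at 37C, with 4.5 mM final sodium butyrate as control, followed by a ONE-Glo read.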
Active calls of the source: *; [ ] = remark or other dose. Calls come from the whole dose curve; as a rule, active = well fitted curve in the direction sought with a large enough effect; inconclusive = small, poorly fitted or top-dose-only effect, or another doubt; inactive = no such curve, though single readings can be large; an effect the other way counts as inactive or inconclusive. Potency is the fitted concentration of half-maximal effect.

For CC(=O)c1cc2c(cc1NC(=O)c1ccc(C)cc1)OCCO2 the results were NPC1 prom act 0%, ELG1 genotox 14%, FLuc modulator 5.4µM* and Rab9 prom act 2%.
`O=C(Nc1nc2ccccc2[nH]1)c1ccc(F)cc1` gave NPC1 prom act 0.45µM*, ELG1 genotox inconclusive, FLuc modulator 1.1µM*, Rab9 prom act 0.32µM* and SMN2 splice enh 14µM*.
`COc1cccc(OCc2nc3ncc(Br)cc3[nH]2)c1` gave NPC1 prom act -8%, ELG1 genotox inconclusive, FLuc modulator -19%, Rab9 prom act 12% and SMN2 splice enh inconclusive.
`COc1c(C(=O)Nc2nccs2)ccc2ccccc12` gave NPC1 prom act 1.8µM*, ELG1 genotox inconclusive, FLuc modulator 3µM* and Rab9 prom act inconclusive.
For Cc1nc(-c2ccc(S(=O)(=O)NCc3ccc(N(C)C)cc3)cc2)co1 the results were FLuc modulator -11%.
Cc1ccc(C2=Nc3ccccc3N(CC(=O)NCc3ccccc3Cl)C(=O)C2)cc1C was read as FLuc modulator 9.5µM*.
CC(/C=N/NC(=O)CSc1n[nH]c(=O)[nH]c1=O)=C\c1ccccc1 was read as NPC1 prom act -3%, ELG1 genotox -2%, FLuc modulator 15µM* and Rab9 prom act 9%.
For Nc1ccccc1C(=O)C[C@@H](N)C(=O)O the results were SMN2 splice enh 0%.
Screening CCc1c(C(=O)Nc2cc(C)ccc2OC)[nH]c(C)c1C(C)=O returned NPC1 prom act 9%, ELG1 genotox inconclusive, FLuc modulator 2%, Rab9 prom act -1% and SMN2 splice enh -6%.
O=S(=O)(Cc1nc2ccccc2s1)c1ccccc1 was read as NPC1 prom act 2µM*, ELG1 genotox 4.6µM*, FLuc modulator 12µM*, Rab9 prom act 3.2µM* and SMN2 splice enh 14µM*.
Screening CC1CC1C(=O)OCC(=O)Nc1ccc(N=Nc2ccccc2)cc1 (stereo not drawn) returned NPC1 prom act 3.2µM*, ELG1 genotox 16µM*, FLuc modulator inconclusive, Rab9 prom act 1.8µM* and SMN2 splice enh 13µM*.
`COc1c(Cl)cc(C(=O)Nc2cccc(-c3nc4ccccc4[nH]3)c2)cc1Cl` gave FLuc modulator inconclusive and SMN2 splice enh -10%.
`CCc1ccc(C(=O)c2cn(CC(=O)Nc3cccc(OC)c3)c3ccc(OC)cc3c2=O)cc1` gave NPC1 prom act 0%, FLuc modulator 5%, Rab9 prom act -2% and SMN2 splice enh -7%.
O=c1c2ccccc2oc2nc(-c3ccco3)n(CCc3ccccc3)c(=O)c12 was read as NPC1 prom act 7%, ELG1 genotox 1%, FLuc modulator 5%, Rab9 prom act 13% and SMN2 splice enh -9%.
COc1ccccc1NC(=O)CSc1nnc(-c2ccccc2)o1 was read as NPC1 prom act inconclusive, ELG1 genotox 18µM*, FLuc modulator -4%, Rab9 prom act inconclusive and SMN2 splice enh 14µM*.
For Cc1ccc(-n2nnc(C(=O)Nc3cc(F)ccc3F)c2C)cc1F the results were FLuc modulator 1%.
Screening Cc1cc(F)ccc1NC(=O)CCn1nc(C)c(S(=O)(=O)N2CCCCC2)c1C returned FLuc modulator -5%.
For CCn1nc(NS(=O)(=O)c2ccccc2)c2cc3ccc(C)cc3nc21 the results were NPC1 prom act -4%, ELG1 genotox 0%, FLuc modulator inconclusive and Rab9 prom act -6%.
For COC(=O)CSc1nnc(SCc2ccc(OC)cc2)s1 the results were NPC1 prom act 0%, ELG1 genotox 0%, FLuc modulator 24µM*, Rab9 prom act -11% and SMN2 splice enh 1%.
Screening COC(=O)c1ccccc1NC(=O)Nc1ccc2c(c1)OCO2 returned NPC1 prom act 21%, ELG1 genotox inconclusive, FLuc modulator inconclusive, Rab9 prom act 26% and SMN2 splice enh -15%.
Screening O=C(Nc1cccc(OC(=O)c2ccco2)c1)c1ccco1 returned NPC1 prom act 2%, ELG1 genotox 13%, FLuc modulator -6%, Rab9 prom act -1% and SMN2 splice enh 0%.
Screening CCOC(=O)Cc1csc(NC(=O)COc2ccccc2OC)n1 returned NPC1 prom act 3%, ELG1 genotox 0%, FLuc modulator -4% and Rab9 prom act 3%.
